Results on 38 compounds are retold here after PubChem BioAssay (NCI).

This is part of a sample that, as a whole, favours compounds with a hit. Of some 83,000 tested, about 20% had one in any assay.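 Growth was measured after 48 h exposure to one concentration of compound in 96-well plates. Values under 10 count as active.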 A number with no mark means an inactive call. Activity calls are given as the source filed them.

The test system of one assay is SK-MEL-5 melanoma. As to the kind of experiment: NCI-60 one-dose screen, 48 h (100 = growth as untreated, 0 = no growth, -100 = all killed). The following applies: 10 µM unless noted.
As to `COc1cc(/C=C/C(=O)c2cc(OC)c(OC)c(OC)c2)ccc1OCc1ccc(F)cc1`, the growth was 58.7%. On the same count and under the same terms, under `CC(O)C(NC(=O)C1CCCN1C(=O)CNC(=O)C1CC(=O)NCC(=O)NC(Cc2c[nH]c3ccccc23)C(=O)NC(Cc2ccc(O)cc2)C(=O)NCC(=O)NC(CO)C(=O)NC(CCC(N)=O)C(=O)NC(Cc2c[nH]c3ccccc23)C(=O)N1)C(=O)NCC(=O)NC(CCC(N)=O)C(=O)NC(CCCNC(=N)N)C(=O)NC(CC(=O)O)C(=O)O` (stereo not drawn) stands 101%; under `COc1cc(/C=C/C(=O)c2cc(OC)c(OC)c(OC)c2)ccc1Oc1nc(NCCO)nc(N2CCOCC2)n1`, 3.03% (active); under `COc1cc(N=Cc2sc(Nc3nccs3)nc2O)cc(OC)c1OC`, 87.6%.

Turning to `C#Cc1nc(C2=C(C)C(OC(=O)CCC(=O)O)CC2)cs1` (stereo not drawn), the growth was 101%. `O=C(N/N=C/c1ccc(Br)s1)c1[nH]c2ccc(Br)cc2c1-c1ccccc1`: the growth was -27.3% (active). Take `COc1cc(/C=C/C(=O)c2ccc(Cl)cc2)ccc1Oc1nc(NCCO)nc(N2CCOCC2)n1`: the growth is 99.7%.

With `O=C(N/N=C/c1ccco1)c1[nH]c2ccc(Br)cc2c1-c1ccccc1`, the growth was -16.2% (active). Consider `COC(=O)C(C)NS(=O)(=O)/N=C1\NC(=O)NC1=C(Cl)Cl` (stereo not drawn), for which the growth is 99.1%.

Turning to `COc1cc(/C=C/C(=O)c2ccc(F)cc2)ccc1Oc1nc(NCCO)nc(N2CCOCC2)n1`, the growth was 82.1%.

On to `O=C(CN1CCOCC1)NNc1ncnc2ccccc12`, for which the growth is 98.2%.

The subject of another assay is UACC-62 melanoma. The description is as above. The following applies: 10 µM unless noted.
Take `Cc1cc2nc3c4cc(Cl)ccc4n(CC(=O)NCCN(C)C)c3nc2cc1C`: the growth was 79.4%. Turning to `COc1cc(/C=C/C(=O)c2ccc(C)cc2)ccc1Oc1nc(NCCO)nc(N2CCOCC2)n1`, the growth was 53.4%. For the compound `O=C(N/N=C/c1ccc(Cl)s1)c1[nH]c2ccc(Br)cc2c1-c1ccccc1`, the growth is 41.4%. Turning to `NS(=O)(=O)c1cccc(Nc2nc(SCC(=O)c3ccc([N+](=O)[O-])cc3)nc3ccccc23)c1`, the growth is -12.7% (active). As to `Nc1c(C(=O)c2ccc(Br)cc2)oc2nc(-c3cnccn3)cc(-c3cccs3)c12`, the growth was 93.7%. Take `O=C(N/N=C/c1ccc([N+](=O)[O-])o1)c1[nH]c2ccc(Br)cc2c1-c1ccccc1`: the growth was 6.4% (active).

For the compound `O=C(N/N=C/c1ccc([N+](=O)[O-])s1)c1[nH]c2ccc(Br)cc2c1-c1ccccc1`, the growth is 17.6%. With `C#Cc1nc(C2=C(C)C(O)/C(=N/O)C2)cs1` (stereo not drawn), the growth was 88%. In the case of `COc1cc(/C=C/C(=O)c2cc(OC)c(OC)c(OC)c2)ccc1OCc1ccccc1`, the growth was 38.8%. For the compound `CCCC(=O)NC(c1ccc(N(CC)CC)cc1)c1cc(C)c2cccnc2c1O` (stereo not drawn), the growth was 8.31% (active).

On to `CN1CCc2c(sc3ncnc(N/N=C/c4ccc(Cl)c(Cl)c4)c23)C1`, for which the growth was -26.8% (active). As for `O=C(N/N=C/c1ccc[nH]1)c1[nH]c2ccc(Br)cc2c1-c1ccccc1`, the growth is 13.4%.

With `COC(=O)C1CCCN(S(=O)(=O)/N=C2\NC(=O)NC2=C(Cl)Cl)C1` (stereo not drawn), the growth is 94%.

As for `C=CCn1c(SCC(=O)c2ccccc2)nnc1-c1c[nH]c2ccccc12`, the growth is 81.5%.

As to `COc1ccc(-n2c(SCC(=O)Nc3ccc(-c4nc5ccccc5[nH]4)cc3)nc3ccccc3c2=O)cc1`, the growth is -18.3% (active). Consider `O=C(Oc1ccc2ccc(=O)oc2c1)c1ccc(Cl)cc1`, for which the growth was 97.3%. Regarding `COc1ccc(C(=O)/C=C/c2ccc(OCc3ccc(Cl)cc3)c(OC)c2)cc1OC`, the growth was 52.6%. On to `O=C(N/N=C/c1cccs1)c1[nH]c2ccc(Br)cc2c1-c1ccccc1`, for which the growth was 43%. Regarding `Cc1cc2nc3c4cc(Cl)ccc4n(CC(=S)NCCN(C)C)c3nc2cc1C`, the growth is -67.1% (active). As for `COc1ccc([C@@H]2c3[nH]c4ccccc4c3CC3C(=O)N(C4CCN(Cc5c(F)cccc5F)CC4)CC(=O)N32)c(OC)c1` (stereo partly drawn), the growth was 78.9% [5.26 µM]. For the compound `Cc1cc(C(NC(=O)CCCCCNc2cccc3c2C(=O)N(C2CCC(=O)NC2=O)C3=O)c2cccnc2)c(O)c2ncccc12` (stereo not drawn), the growth was 18.5%. The same measure, in the same setting: under `CC(=NNc1ncnc2ccccc12)c1ccc(S(C)(=O)=O)cc1` stands 96.1%; under `Nc1nc(N)c2c(n1)NC(c1ccc(C(F)(F)F)cc1)CC(c1ccc(Nc3nc(NCCO)nc(Nc4ccc(Cl)cc4)n3)cc1)=N2` (stereo not drawn), -41.5% (active); under `COc1ccc(/C=C2\SC(=Nc3cc(C)[nH]n3)NC2=O)cc1`, 90.6%.

Regarding `Cn1ccnc1C(=O)/C=C/c1ccc(NC(=O)Nc2ccc(Cl)cc2)cc1`, the growth is 92.2%. Regarding `COC(=O)C1CN(S(=O)(=O)/N=C2\NC(=O)NC2=C(Cl)Cl)C1`, the growth is 95.7%.

For the compound `Nc1nc(N)c2c(n1)NC(c1ccc(F)cc1)CC(c1ccc(Nc3nc(NCCO)nc(Nc4ccc(Cl)cc4)n3)cc1)=N2` (stereo not drawn), the growth was 49.8%. Same read-out and setting: under `COc1cc(/C=C/C(=O)c2cc(OC)c(OC)c(OC)c2)ccc1OCc1ccc(F)cc1` stands 43.9%; under `CC(O)C(NC(=O)C1CCCN1C(=O)CNC(=O)C1CC(=O)NCC(=O)NC(Cc2c[nH]c3ccccc23)C(=O)NC(Cc2ccc(O)cc2)C(=O)NCC(=O)NC(CO)C(=O)NC(CCC(N)=O)C(=O)NC(Cc2c[nH]c3ccccc23)C(=O)N1)C(=O)NCC(=O)NC(CCC(N)=O)C(=O)NC(CCCNC(=N)N)C(=O)NC(CC(=O)O)C(=O)O` (stereo not drawn), 94.9%. On to `COc1cc(/C=C/C(=O)c2cc(OC)c(OC)c(OC)c2)ccc1Oc1nc(NCCO)nc(N2CCOCC2)n1`, for which the growth was -4.12% (active). On the same count and under the same terms, for `COc1cc(N=Cc2sc(Nc3nccs3)nc2O)cc(OC)c1OC` the value was 75.5%.

Turning to `C#Cc1nc(C2=C(C)C(OC(=O)CCC(=O)O)CC2)cs1` (stereo not drawn), the growth is 95.3%.

Turning to `O=C(N/N=C/c1ccc(Br)s1)c1[nH]c2ccc(Br)cc2c1-c1ccccc1`, the growth was 41.7%. Regarding `COc1cc(/C=C/C(=O)c2ccc(Cl)cc2)ccc1Oc1nc(NCCO)nc(N2CCOCC2)n1`, the growth was 93.9%. Regarding `O=C(N/N=C/c1ccco1)c1[nH]c2ccc(Br)cc2c1-c1ccccc1`, the growth was 41.1%. Same read-out and setting: for `COC(=O)C(C)NS(=O)(=O)/N=C1\NC(=O)NC1=C(Cl)Cl` (stereo not drawn) the value was 91.9%; for `COc1cc(/C=C/C(=O)c2ccc(F)cc2)ccc1Oc1nc(NCCO)nc(N2CCOCC2)n1`, 57.2%.
